Only some compounds are listed: those with a hit (about 21% of all), similar ones and a draw of the others.
NS1 function inh: influenza NS1 inhibition. Potency, µM (titrated, usually from 46.1 µM), for inactives: at the top dose activity, positive = more growth. 270,000 tested, 0.4% active; calls by dose curve; note: potency is the fitted concentration of half-maximal effect; actives are rising curves; nearly all actives have a fitted effect of over 50% in size
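Read-out: OD600 growth recovery of NS1-expressing budding yeast. Cells grown overnight at 30C in -URA glucose medium, washed, resuspended and diluted 1:100 in 2% galactose assay medium, pH 6.0. Same strain lacking NS1 served as positive control.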
Shiga toxin inh: inhibitors of Shiga toxin in Vero cells; AID 2315; Vero cells, Shiga toxin protein synthesis inhibition reporter; 290,000 tested, 9.2% active; inhibition, % at 38.7 µM; in the data active = inhibition mostly above about 28%, no sharp cut-off; inactive = mostly below about 43%; note: 0% is about no effect
CHX counter: counter-screen for Shiga toxin inhibitors: cycloheximide protein synthesis inhibition; 300,000 tested, 12% active; cell reporter, cycloheximide protein synthesis inhibition counterscreen; AID 2314; max response, %; in the data active = max response mostly above about 13%, no sharp cut-off; inactive = mostly below about 14%; note: read at 38.3 µM for the half of the compounds with a filed dose; 0% is about no effect
Pf growth 48h: inhibits P. falciparum growth in the first generation, 48 h; P. falciparum luciferase growth in erythrocytes, 48 h; Potency, µM (titrated, usually from 28.7 µM), for inactives: top-dose activity change, negative = inhibition, most hits filed as inhibitors; 310,000 tested, 5.9% active; AID 504832; note: potency is the fitted concentration of half-maximal effect; % is set by controls: 0 for no effect and ±100 for the full control effect
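Read-out is firefly luciferase luminescence from an integrated reporter in P. falciparum, so falling signal marks reduced parasite growth. Infected erythrocytes were at 2% hematocrit and 0.1% parasitemia (final) in Albumax-supplemented RPMI 1640.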
Sm TGR block: inhibitors of Schistosoma mansoni thioredoxin glutathione reductase; Potency, µM (titrated, usually from 114 µM), for the others: at the top dose activity change, negative = inhibition, most hits filed as inhibitors; 360,000 tested, 3% active; AID 485364; purified TGR, DTNB reduction, TNB absorbance 405 nm; note: potency is the fitted concentration of half-maximal effect; % is set by controls: 0 for no effect and ±100 for the full control effect; nearly all actives have a fitted effect of over 60% in size
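Kinetic colorimetric format: TGR-catalysed, NADPH-driven DTNB reduction monitored via TNB absorbance. Enzyme dispensed at 20 nM; compound exposure 15 min at room temperature before reaction start.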
Pf growth 96h: P. falciparum growth inhibition at 96 hours | P. falciparum luciferase reporter growth, 96 h | Potency, µM (highest dose often 28.7 µM), for inactives: at the top dose activity change, negative = inhibition, most hits filed as inhibitors | 320,000 tested, 6.9% active | AID 504834; note: potency is the fitted concentration of half-maximal effect; % is set by controls: 0 for no effect and ±100 for the full control effect
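P. falciparum expressing integrated firefly luciferase, in erythrocytes at 2% hematocrit, 0.05% parasitemia, incubated with compounds 96 h at 37 C, 5% CO2. Growth inhibition read as loss of luminescence; two-generation exposure targets delayed-death apicoplast inhibitors.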
* = called active by the depositor; i = inactive; ? = inconclusive; nt = no result shown; [ ] = dose if it differs, or a comment. Unless noted, calls come from the whole dose curve; as a rule, active = well fitted curve in the direction sought with a large enough effect; inconclusive = small, poorly fitted or top-dose-only effect, or another doubt; inactive = no such curve, though single readings can be large; an effect the other way counts as inactive or inconclusive.

SMILES | NS1 function inh | Shiga toxin inh | CHX counter | Pf growth 48h | Sm TGR block | Pf growth 96h
Cc1cccc(NC(=O)Cc2cccs2)n1 | 4.0% | 68.8* | 32.5* | 135.5% | -8.1% | 17.4%
CC1CCN(c2ccc(-c3cccc(NC(=O)C(F)(F)F)c3)nn2)CC1 | -11.1% | -26.9 | -16.1 | -42.2% | -20.3% | -12.0%
Cc1csc2ncc(C(=O)NCCC(c3ccccc3)c3ccccc3)c(=O)n12 | 4.9% | -2.6 | 2.1 | -18.3% | 1.9% | 11.1%
COC(=O)c1sccc1S(=O)(=O)N1CCN(c2ccc(C)cc2C)CC1 | nt | nt | nt | nt | -0.4% | nt
CCOC(=O)C1=C(C)OC(N)=C(C#N)C1c1cc(SCC)oc1C (centres undefined) | nt | 51.9 | 8.8 | 13.5% | 44.7µM* | 6.5%
COc1ccc(OC)c(-n2c(SCC(C)=O)nnc2-c2cccc(S(=O)(=O)N(C)C)c2)c1 | -8.0% | -5.5 | 0.9 | nt | -17.4%[11.4 µM] | 11.7µM*
Cc1ccc(NS(=O)(=O)c2cc(NC(=O)c3ccc4c(c3)NC(=O)CS4)ccc2Cl)c(C)c1 | 9.6% | -20.5 | -1.8 | -19.0% | 3.7% | 7.38µM*
CCC1CCC(C(=O)NNC(=O)c2cc(-c3ccco3)[nH]n2)CC1 (centres undefined) | nt | -11.7 | -2.1 | -7.8% | 22.4µM* | -28.1%
CCCS(=O)(=O)c1ccc(COC(=O)Cc2ccc([N+](=O)[O-])cc2)cc1 | 21.8% | nt | 2.2 | -28.2% | 1.0% | 2.94µM*
CCOC(=O)c1c(NC(=S)NC(=O)c2cnn(CC)c2)sc2c1CCC(C)C2 (centres undefined) | 8.0% | -13.5 | -1.8 | -1.2% | -20.8% | 62.8%
C=C1CCN(C(CC(C)C)C(=O)NCc2ccc(OC)cc2)S(=O)(=O)c2ccccc21 (centres undefined) | nt | -1.8 | -3.3 | nt | nt | nt
CN1Cc2c(N3CCOCC3)nc3sc(C#N)c(N)c3c2CC1(C)C | -4.8% | -7.7 | -2.0 | ? | -6.2% | ?
COc1ccc(NC(=O)c2cccc3ccccc23)cc1 | -10.1% | 20.7 | 20.0* | 85.4% | 89.1µM* | ?
CCOc1cc(/C=N/NC(=S)Nc2ccccc2C(F)(F)F)ccc1OCC(=O)N1CCOCC1 | 12.1% | -6.2 | 2.2 | ? | -8.2% | ?
CCOC(=O)c1ccc(NC(=S)Nc2ccc(Cl)cn2)cc1 | 0.5% | -3.8 | -1.4 | 87.1% | -11.3% | -16.3%
CCOc1ccc(Nc2cc(C)c3ccccc3n2)cc1 | -39.9% | 93.9* | 49.0* | -22.3% | 7.4% | ?
O=C(NCCNC(=O)c1ccccn1)c1ccc(Cl)cc1 | 3.7% | 19.4 | -5.5 | 7.7% | -2.7% | ?
COc1ccc(CCN(C)C(=O)c2c(C)nn(-c3ccccc3)c2C)cc1OC | 9.1% | -13.0 | 1.6 | -15.9% | -5.0% | ?
CCCNC(=O)C(Cc1ccccc1)NC(=O)c1cccc([N+](=O)[O-])c1 (centres undefined) | nt | nt | nt | 8.28µM* | -3.7% | ?
COc1cccc(CNc2ncnc3cc(Cl)ccc23)c1 | -6.5% | -7.5 | -2.7 | ? | nt | -2.5%
Cc1ccc(S(=O)(=O)Cc2ccc(C(=O)N3CCN(c4ccccn4)CC3)o2)cc1 | -18.7% | -7.2 | -5.7 | nt | ? | ?
COc1cccc(=O)c2c(C)n(-c3ccc(C(=O)O)cc3)c(C)c12 | 14.4% | 6.6 | 2.8 | ? | ? | 22.8%
Cc1ccc(C(=O)Nc2cccnc2)cc1S(=O)(=O)N1CCCCC1 | -2.1% | -4.8 | 2.3 | ? | -17.5% | 2.08µM*
CC(C)CNC(=S)NC1CC2CCCC(C1)N2Cc1cccs1 (centres undefined) | -5.0% | 9.9 | -1.1 | 13.1µM* | 0.8% | 3.7µM*
O=C1/C(=C/c2cccnc2)SC(=S)N1c1ccccc1 | -0.7% | 2.0 | 0.3 | 8.8% | -3.1% | 23.8%
SMILES | NS1 function inh | Shiga toxin inh | CHX counter | Pf growth 48h | Sm TGR block | Pf growth 96h
O=c1[nH]c(CN2CCN(Cc3ccc4c(c3)OCO4)CC2)nc2ccccc12 | 6.9% | -10.4 | 8.6* | -10.0% | 3.5% | 7.6%
CCN(CC(=O)Nc1c(F)cccc1F)C(=O)c1ccc(COc2ccccc2)cc1 | nt | nt | nt | 45.2% | 1.5% | 4.1%
O=C(c1ccc(CS(=O)(=O)c2ccc(Br)cc2)o1)N1CCC2(CC1)OCCO2 | 5.4% | -15.9 | -2.4 | 13.1% | 35.5µM* | i
Cc1ccccc1NC(=O)CC1SC(=O)N(c2ccccc2)C1=O (centres undefined) | ? | 64.1* | 46.8* | 57.1% | 5.01µM* | nt
O=C(NCc1ccccc1F)c1cccs1 | -9.2% | 26.3 | -2.0 | 15.3% | 0.9% | ?
Cc1cc(/C=C2\SC(=S)NC2=O)c(C)n1-c1ccccc1 | 1.1% | 58.1* | 43.7* | 112.0% | -25.7% | -7.0%
CCN1CCc2c(C#N)c(N3CCOCC3)nc(N3CCOCC3)c2C1 | -0.4% | -6.0 | -2.8 | nt | 0.3% | ?
CCCCOCCCNCC(=O)Nc1ccc(S(N)(=O)=O)cc1 | nt | 4.7 | 3.4 | 4.3% | -10.1% | 31.5%[5.75 µM]
Cc1nc2ccccc2c2oc(C(=O)N3CCCC(C)C3)cc12 (centres undefined) | -22.3% | 12.8 | 14.8* | -3.9% | -13.2% | 28.3%
CCc1nc(SCc2ccc(OC)cc2)n[nH]1 | 20.1% | 32.0* | 30.0* | 72.5% | 12.8% | 8.1%
CNC(=O)CSc1nc2sccc2c(=O)n1-c1ccccc1 | 14.3% | -9.5 | -6.0 | -1.9% | 1.7% | 8.0%
Clc1ccc(-c2csc(-c3cccnc3)n2)s1 | -49.5% | 54.0* | 32.1* | ? | 18.5% | ?
N#C/C(=C\c1ccccc1Br)C(=O)NC1CC1 | 10.0% | -9.9 | -3.3 | -17.7% | -21.0% | 1.47µM*
Cc1ccc2c(c1)c(=O)c1ccccc1n2CCCC(=O)Nc1ccc(F)cc1F | nt | nt | nt | nt | -1.8% | nt
O=C(c1ccc(F)cc1)N1CCC(c2ccccc2)C1 (centres undefined) | -3.6% | 67.8* | 41.4* | ? | 2.6% | 32.8%
CNC(=O)c1ccc(-c2cc(C(F)(F)F)nn2C)s1 | -5.5% | 62.6* | 37.9* | 64.0% | -1.5% | 57.2%
CCN(CC)c1ccc(/C=N/NC(=O)c2cc3ccccc3[nH]2)cc1 | -17.9% | 28.5 | 20.0* | -4.2% | 0.0% | -53.0%
CC1(C)CC(=O)C=C(/C=C/c2ccccc2)C1 | nt | nt | nt | ? | -30.7% | 2.08µM*
Cc1ccc(S(=O)(=O)N2CCOCC2)cc1C(=O)Nc1ccc(S(=O)(=O)Nc2nccs2)cc1 | -2.9% | 1.5 | -3.6 | -18.6% | nt | ?
O=C(COc1ccccc1F)Nc1ccccc1C(=O)OCc1cc(=O)n2nc(C3CC3)sc2n1 | nt | nt | nt | nt | 7.7% | nt
CSc1ccccc1OCc1cc(C(=O)NCCc2ccco2)no1 | -5.7% | 58.6* | 35.4* | 47.6% | -22.6% | 6.2%
COc1cccc(CNC(=O)C(=O)NCCC2CCCCN2S(=O)(=O)c2ccccc2)c1 (centres undefined) | nt | nt | nt | ? | -0.5% | ?
N#Cc1c(NC(=O)CSc2ncn[nH]2)sc2c1CCCCC2 | -34.9% | -34.9 | -7.8 | 9.28µM* | -1.6% | nt
Cc1ccc(Nc2c(-c3ccncc3)nc3ccc(C)cn23)cc1 | nt | nt | nt | nt | 0.6% | nt

From PubChem
